# Hits are enriched below; roughly 27% of the tested compounds scored in any of these assays.
# CYP2C9 inhib: human CYP2C9 inhibition; inhibition, % at 5 µM; 20% of 96,000 active; AID 777; P11712; CYP2C9 Supersomes, luciferin-H conversion, luminescence;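 active = blocking of liver enzyme CYP2C9 beyond about 50% at 5 µM, limit read from the data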
# CYP2C9 activ: increases human cytochrome P450 2C9 activity; P11712; recombinant CYP2C9, luciferin-H conversion, luminescence; hits give high values; factor 1 = untreated enzyme, 0 = blocked; activation factor at 5 µM; 1.4% of 96,000 active; AID 1024;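 active = activation factor of 2 or more for CYP2C9 at a 5 µM dose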;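 note: 0 = sulfaphenazole-blocked wells and 1 = vehicle-only wells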
# Cav3 T inh: blocks human Cav3.2 T-type calcium channel; B-score at 10 µM; AID 449739; O95180; Cav3.2-expressing cells, Fluo-4 calcium fluorescence FDSS; hits give low values; 4% of 100,000 active;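 active = single-dose well whose peak fluorescence ratio is a statistical outlier from its plate by either plate-standardised score or position-corrected B-score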
# CYP2C19 activ: activators of human cytochrome P450 2C19. 96,000 tested, under 10 active. activation factor at 5 µM. P33261. AID 1025. recombinant CYP2C19, luciferin-H EGE luminescence; hits give high values; 0 = fully inhibited enzyme, 1 = untreated enzyme;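 active = activation factor of at least 2 at 5 µM in the primary screen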;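 note: 0 = wells with 2.5 mM tranylcypromine and 1 = vehicle-only wells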
# CYP2C19 inh: human CYP2C19 inhibition; P33261; CYP2C19 Supersomes, luciferin-H EGE luminescence, 30 min; inhibition, % at 5 µM; 21% of 96,000 active; AID 778;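 active = CYP2C19 inhibition above a set limit at 5 µM in the primary screen, cut at about 50% in these data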;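 note: plate controls were negative control wells for no effect and 2.5 mM tranylcypromine positive control for full effect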
# Numbers without * were called inactive; · = no result shown.
SMILES,CYP2C9 inhib,CYP2C9 activ,Cav3 T inh,CYP2C19 activ,CYP2C19 inh
CC1CCN(S(=O)(=O)c2ccc(S(=O)(=O)NCC3COCCO3)cc2)CC1 (stereo not given),3,1,-0.51,0.4,60*
CCCCNC(=O)C(Cc1ccccc1)NS(=O)(=O)c1ccc2c(c1)c(=O)n(C)c(=O)n2C (stereo not given),49,0.5,0.2,0.7,27
O=c1c2ccccc2nc(-c2ccccc2)n1CCCn1ccnc1,70*,0.3,1,0.3,72*
CCCCNC(=O)c1onc(CSc2ccc(Cl)cc2)c1C(=O)O,86*,0.1,-1.6,0.8,16
O=C(O)C1=C[C@H](c2csc3ccccc23)C[C@H](OCCCCO)O1,·,·,-0.25,·,·
CCOC(=O)c1ccc(NC(=O)CSc2nnc(COc3ccccc3OC)n2CC)cc1,-1,1,0.3,0.7,27
COc1cc2cc3c(N)c(C(=O)Nc4sc(C)c(C)c4C#N)sc3nc2cc1OC,18,0.8,-1,1,4
COc1ccc2c(C(=O)CN(C)C3CCCCC3)c[nH]c2c1,·,·,-0.34,·,·
Cn1c(SCCS(=O)(=O)c2ccc(Cl)cc2)nnc1-c1ccccc1,19,0.8,-0.51,0.6,42
c1ccc(OCCSc2nnnn2-c2ccccc2)cc1,36,0.6,-6*,0.9,11
COC(=O)c1cc(NCc2ccc3c(c2)OCO3)ccc1N1CCOCC1,52*,0.5,-0.55,0.2,77*
O=C(NC1CCCCC1)c1nc2c(nnn2Cc2ccccc2Cl)c(=O)[nH]1,·,·,-5.3*,·,·
CC(C)(C)NC(=O)NC(=O)COC(=O)CCCc1c[nH]c2ccccc12,21,0.8,-3.5,0.6,39
c1ccc2c(c1)nc(N1CCOCC1)c1nncn12,15,0.8,·,1,2
O=C(Nc1ccc(Br)cc1)c1ccc(N2C(=O)C3CC=C(Cl)CC3C2=O)cc1 (stereo not given),74*,0.3,0.0014,0.9,13
COc1cc(C(=S)N2CCCC2)cc(OC)c1O,5,1,0.074,0.4,61*
COc1ccc2[nH]c(=O)c(-c3nnn(-c4ccc(Cl)nc4)n3)cc2c1,·,·,-0.12,·,·
O=C(OCCN(C1=NS(=O)(=O)c2ccccc21)c1ccccc1Cl)c1ccc(Cl)cc1,87*,0.1,-3.2,0.6,44
Cn1cnnc1SC(C(=O)Nc1cccc(C(F)(F)F)c1)c1ccccc1 (stereo not given),73*,0.3,-2.1,0.3,71*
Cc1ccc(S(=O)(=O)/N=S(/C)c2ccccc2)cc1 (stereo not given),-52,1.5,-0.96,0.9,12
COc1ccc2c(c1)c(C(=O)CN1CCN(C(=O)c3ccco3)CC1)c(C)n2C,3,1,0.028,0.4,57*
CCC(=O)c1cn(CC(=O)NCC2CCCO2)c2ccccc12 (stereo not given),4,1,1.1,0.7,30
COc1cccc(C2=NO[C@@H]3C(=O)N(c4ccc5c(c4)OCCO5)C(=O)[C@H]23)c1OC,13,0.9,0.51,1,2
CCOC(=O)N1CCN(S(=O)(=O)c2cc(OCC(N)=O)c(C)cc2Cl)CC1,7,0.9,0.52,0.5,48
CC(C)Cn1c(N)c(C(=O)NCC2CCCO2)c2nc3ccccc3nc21 (stereo not given),85*,0.1,·,0.4,65*
CCOc1cc(CNCCO)cc(Br)c1OCc1ccccc1Cl,-6,1.1,-0.22,0.5,55*
CCOC(=O)C1=C(NC(=S)NC(=O)c2ccccc2)c2ccccc2CC1C(C)C (stereo not given),77*,0.2,-2.9,0.6,41
CN=C(Nc1ccc(Cl)cc1)c1cccc(C(F)(F)F)c1,23,0.8,-1.1,0.3,74*
CC1CCC(C(C)C)C(OC(=O)CSc2n[nH]c(=O)[nH]c2=O)C1 (stereo not given),-2,1,-1.3,1.1,-12

# From PubChem
